Whole data set: some 140,000 sequences, median “enrichment ratio after two sorts for PhoP signalling” near 0, cut for the highest 2% near 11. Many of the other results were omitted from the sample, so the highest values are more common in it than they were.
B1: PhoQ; a variant is named by its letters at X, in order, P23837 (parent)
chain: MKKLLRLFFPLSLRVRFLLATAAVVLVLSLAYGMVALIGYSVSFDKTTFRLLRGESNLFYTLAKWENNKLHVELPENIDKQSPTMTLIYDENGQLLWAQRDVPWLMKMIQPDWLKSNGFHEIEADVNDTSLLLSGDHSIQQQLQEVREDDDDAEMTHSVAVNVYPATSRMPKLTIVVVDTIPVELKSSYMVWSWFIYVLSANLLLVIPLLWVAAWWSLRPIEALAKEVRELEEHNRELLNPATTRELTSLVRNLNRLLKSERERYDKYRTTLTDLTHSLKTPLXXLQXXLRSLRSEKMSVSDAEPVMLEQISRISQQIGYYLHRASMRGGTLLSRELHPVAPLLDNLTSALNKVYQRKGVNISLDISPEISFVGEQNDFVEVMGNVLDNACKYCLEFVEISARQTDEHLYIVVEDDGPGIPLSKREVIFDRGQRVDTLRPGQGVGLAVAREITEQYEGKIVAGESMLGGARMEVIFGRQHSAPKDE

Variants of: B1
Experiment: enrichment ratio after two sorts for PhoP signalling (ratio (wild type AVST 3.29)); higher = more functional
Conditions: with PhoP (E. coli)

EKVF and HDKH cannot be ordered by enrichment ratio: at most 0.25 for the first, at most 0.25 for the second.

VLRH and RKNR cannot be ordered by enrichment ratio: at most 0.25 for the first, at most 0.25 for the second.

SYSF and DGQH cannot be ordered by enrichment ratio: at most 0.25 for the first, at most 0.25 for the second.

YPAE and NFWK cannot be ordered by enrichment ratio: at most 0.25 for the first, at most 0.25 for the second.

MMNV and NALV cannot be ordered by enrichment ratio: at most 0.25 for the first, at most 0.25 for the second.

Compared with IALV, LNLV is lower in enrichment ratio: 13.1 for the first, at most 0.25 for the second.

IPLV and GSHK cannot be ordered by enrichment ratio: at most 0.25 for the first, at most 0.25 for the second.

First: WILV
Second: GSLV
The enrichment ratio of the first is lower: at most 0.25 for the first, 17.9 for the second.

Going from GNLV to GILV, the enrichment ratio falls from 11.9 to 10.9.

QWMF and VRHG cannot be ordered by enrichment ratio: at most 0.25 for the first, at most 0.25 for the second.

GYNH and TDKY cannot be ordered by enrichment ratio: at most 0.25 for the first, at most 0.25 for the second.

First: TGYH
Second: IQEV
The enrichment ratio of the first is higher: 1.03 for the first, at most 0.25 for the second.

First: PSYQ
Second: AMVW
The enrichment ratio of the first is lower: 1.11 for the first, 11.8 for the second.

First: ACTH
Second: NMVW
The enrichment ratio of the first is higher: 2.87 for the first, at most 0.25 for the second.

First: ACGH
Second: LWHD
The enrichment ratio of the first is higher: 13.6 for the first, at most 0.25 for the second.

PWHD and VLVW cannot be ordered by enrichment ratio: at most 0.25 for the first, at most 0.25 for the second.

Compared with AMWI, AMTS is higher in enrichment ratio: at most 0.25 for the first, 13.9 for the second.

First: AWHD
Second: AITS
The enrichment ratio of the first is higher: 24.7 for the first, 9.53 for the second.

ACNH and SCPW cannot be ordered by enrichment ratio: at most 0.25 for the first, at most 0.25 for the second.

First: KEAN
Second: YKMT
The enrichment ratio of the first is lower: at most 0.25 for the first, 0.253 for the second.

Going from GVMF to MYDC, the enrichment ratio falls from 2.88 to at most 0.25.

VHEE and MGNK cannot be ordered by enrichment ratio: at most 0.25 for the first, at most 0.25 for the second.

EGFI and EGVD cannot be ordered by enrichment ratio: at most 0.25 for the first, at most 0.25 for the second.

QFHL and WTPV cannot be ordered by enrichment ratio: at most 0.25 for the first, at most 0.25 for the second.

FCGM and WFML cannot be ordered by enrichment ratio: at most 0.25 for the first, at most 0.25 for the second.

GWCM and QTWG cannot be ordered by enrichment ratio: at most 0.25 for the first, at most 0.25 for the second.

Going from AITC to AKTI, the enrichment ratio rises from 19 to 23.6.

Going from AMTH to AMGD, the enrichment ratio rises from 0.411 to 11.5.

Going from KKTC to AMGH, the enrichment ratio rises from at most 0.25 to 51.

First: AMTD
Second: AIGH
The enrichment ratio of the first is lower: at most 0.25 for the first, 2.15 for the second.

AKTD and AIFC cannot be ordered by enrichment ratio: at most 0.25 for the first, at most 0.25 for the second.

AMYD and KKTI cannot be ordered by enrichment ratio: at most 0.25 for the first, at most 0.25 for the second.

DKAP and KDMR cannot be ordered by enrichment ratio: at most 0.25 for the first, at most 0.25 for the second.

TRNK and HVKY cannot be ordered by enrichment ratio: at most 0.25 for the first, at most 0.25 for the second.

PFRW and KMGT cannot be ordered by enrichment ratio: at most 0.25 for the first, at most 0.25 for the second.

QKFN and RPYD cannot be ordered by enrichment ratio: at most 0.25 for the first, at most 0.25 for the second.

First: AKTK
Second: AKTC
The enrichment ratio of the first is lower: at most 0.25 for the first, 30.2 for the second.

NMTI and AMPM cannot be ordered by enrichment ratio: at most 0.25 for the first, at most 0.25 for the second.

AMWM and AKFC cannot be ordered by enrichment ratio: at most 0.25 for the first, at most 0.25 for the second.

First: AMTI
Second: AMIM
The enrichment ratio of the first is lower: 11.6 for the first, 29.3 for the second.

First: AMVA
Second: AITI
The enrichment ratio of the first is lower: at most 0.25 for the first, 10.7 for the second.

Compared with AMVQ, NMVQ is lower in enrichment ratio: 13.1 for the first, at most 0.25 for the second.

DMSC and KPPG cannot be ordered by enrichment ratio: at most 0.25 for the first, at most 0.25 for the second.

MFQM and IEMM cannot be ordered by enrichment ratio: at most 0.25 for the first, at most 0.25 for the second.

MKCV and WYPM cannot be ordered by enrichment ratio: at most 0.25 for the first, at most 0.25 for the second.

IISF and KMPW cannot be ordered by enrichment ratio: at most 0.25 for the first, at most 0.25 for the second.

LYRY and PGVK cannot be ordered by enrichment ratio: at most 0.25 for the first, at most 0.25 for the second.

Going from NMAQ to AKAQ, the enrichment ratio rises from at most 0.25 to 7.28.

First: AHGQ
Second: AMAQ
The enrichment ratio of the first is lower: at most 0.25 for the first, 12.1 for the second.

AMFC and NMGQ cannot be ordered by enrichment ratio: at most 0.25 for the first, at most 0.25 for the second.

Compared with AMGQ, AMTC is higher in enrichment ratio: 13.7 for the first, 20.7 for the second.

AMNK and HQSV cannot be ordered by enrichment ratio: at most 0.25 for the first, at most 0.25 for the second.

LFRC and PWKY cannot be ordered by enrichment ratio: at most 0.25 for the first, at most 0.25 for the second.

First: DPKV
Second: TIQF
The enrichment ratio of the first is lower: at most 0.25 for the first, 9.01 for the second.

EQIN and KAIN cannot be ordered by enrichment ratio: at most 0.25 for the first, at most 0.25 for the second.

Going from SGIN to NAIN, the enrichment ratio falls from 11.4 to at most 0.25.

Compared with SRIN, SAIN is higher in enrichment ratio: at most 0.25 for the first, 11.8 for the second.

Going from SQIN to SCIN, the enrichment ratio falls from 12.8 to 0.637.

Going from TGIN to VAML, the enrichment ratio rises from at most 0.25 to 7.99.

KNIR and SWRM cannot be ordered by enrichment ratio: at most 0.25 for the first, at most 0.25 for the second.

TMWP and SLWP cannot be ordered by enrichment ratio: at most 0.25 for the first, at most 0.25 for the second.

DKCH and VWNG cannot be ordered by enrichment ratio: at most 0.25 for the first, at most 0.25 for the second.

Going from GGSY to AISY, the enrichment ratio rises from at most 0.25 to 5.51.

AHSY and ADSY cannot be ordered by enrichment ratio: at most 0.25 for the first, at most 0.25 for the second.

Compared with TGSY, RGSY is lower in enrichment ratio: 15.9 for the first, at most 0.25 for the second.

Compared with AQSY, AKSY is lower in enrichment ratio: 12.7 for the first, 2.91 for the second.

First: AGSY
Second: DTDV
The enrichment ratio of the first is higher: 14.7 for the first, at most 0.25 for the second.

WMKH and MNKP cannot be ordered by enrichment ratio: at most 0.25 for the first, at most 0.25 for the second.

RIYR and FFTK cannot be ordered by enrichment ratio: at most 0.25 for the first, at most 0.25 for the second.

WFGI and HTNW cannot be ordered by enrichment ratio: at most 0.25 for the first, at most 0.25 for the second.

Compared with KLTI, MSHV is higher in enrichment ratio: at most 0.25 for the first, 17.4 for the second.

KAGV and MRHV cannot be ordered by enrichment ratio: at most 0.25 for the first, at most 0.25 for the second.

First: KSGV
Second: MSHF
The enrichment ratio of the first is lower: at most 0.25 for the first, 2.07 for the second.

First: MSGV
Second: SEQA
The enrichment ratio of the first is higher: 13.8 for the first, at most 0.25 for the second.

GVVG and LEYW cannot be ordered by enrichment ratio: at most 0.25 for the first, at most 0.25 for the second.

RSAR and EASM cannot be ordered by enrichment ratio: at most 0.25 for the first, at most 0.25 for the second.

Going from FDLQ to MALQ, the enrichment ratio rises from at most 0.25 to 13.1.

Compared with FILQ, MPLQ is lower in enrichment ratio: 11.5 for the first, at most 0.25 for the second.

Compared with FALQ, FITA is lower in enrichment ratio: 7.48 for the first, at most 0.25 for the second.

FIMQ and WILQ cannot be ordered by enrichment ratio: at most 0.25 for the first, at most 0.25 for the second.

Going from NSLQ to FQLQ, the enrichment ratio rises from 0.291 to 17.7.

Compared with TSLQ, FPLQ is lower in enrichment ratio: 16.4 for the first, at most 0.25 for the second.

TPCV and HIPN cannot be ordered by enrichment ratio: at most 0.25 for the first, at most 0.25 for the second.

WRHY and GDYV cannot be ordered by enrichment ratio: at most 0.25 for the first, at most 0.25 for the second.

LQVN and DQMY cannot be ordered by enrichment ratio: at most 0.25 for the first, at most 0.25 for the second.

VHFI and FDRQ cannot be ordered by enrichment ratio: at most 0.25 for the first, at most 0.25 for the second.

LRHY and KSLQ cannot be ordered by enrichment ratio: at most 0.25 for the first, at most 0.25 for the second.

First: FSLQ
Second: FCLQ
The enrichment ratio of the first is higher: 11.8 for the first, 6.86 for the second.

First: LNSK
Second: VECM
The enrichment ratio of the first is lower: at most 0.25 for the first, 0.698 for the second.

QECM and FCTM cannot be ordered by enrichment ratio: at most 0.25 for the first, at most 0.25 for the second.

First: TCWM
Second: TCNM
The enrichment ratio of the first is lower: at most 0.25 for the first, 1.24 for the second.

Going from TCYA to TCIM, the enrichment ratio falls from 1.75 to 0.447.

First: TCCM
Second: TCTM
The enrichment ratio of the first is lower: 20 for the first, 21.1 for the second.

Compared with TCYN, TCGM is higher in enrichment ratio: 3.25 for the first, 15.3 for the second.

First: TCYM
Second: IMKY
The enrichment ratio of the first is higher: 12.1 for the first, at most 0.25 for the second.

VMEY and TYKQ cannot be ordered by enrichment ratio: at most 0.25 for the first, at most 0.25 for the second.

Going from IGCI to THAC, the enrichment ratio rises from at most 0.25 to 6.19.

For SQFC, the enrichment ratio was at most 0.25.
